# From PubChem BioAssay
# Several values for one entry are separate records, joined by “and”; a condition that tells them apart may be missing. Equal entries are not always repeated. Activity calls are given as the source filed them.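 Rule for the calls, unless noted: active = compounds whose cell count with miR-34 switched on is under 0.7 times the count with it off; inactive = the rest.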
# Legend:
# [1] = Wnt pathway potentiators raising nuclear beta-catenin – imaging, WNT3A-conditioned medium, mouse C2C12, NPC library, primary screen (AID 1117326; in the data active = nuclear beta-catenin stimulation mostly above about 4.2%, no sharp cut-off; inactive = mostly below about 10%); conditions: stronger effect = higher value
# [2] = stimulators of insulin release from INS-1E, primary screen, cell-based, 5 mM glucose, NPC library (AID 1117329;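 active = compound raises insulin release from rat beta cells at 5 mM glucose, no numeric limit stated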); conditions: rat INS-1E insulin secretion, at 10 µM, stronger effect = higher value
# [3] = growth inhibition of GSK3B-pretreated HCT116 cells – cell-based, CellTiter-Glo, 0.2 to 20 µM (AID 1117336;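 active = compounds lowering colon cancer cell viability after pretreatment blocking the GSK3B kinase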); conditions: HCT116 viability after GSK3B inhibitor, at 20 µM, stronger effect = higher value
# [4] = inhibition of endothelial tube formation, primary screen, imaging, VEGF stimulated, CD31 staining, tube area, NPC library (AID 1117340;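 active = compound that reduces growth-factor-driven endothelial tube area in a mixed cell culture, no cutoff stated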); conditions: VEGF-stimulated ADSC/ECFC co-culture, at 10 µM, stronger effect = higher value
# [5] = GLP1 release stimulators, primary, NCI-H716, NPC library (AID 1117341;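 active = compound raises GLP1 secretion from the human gut endocrine cells, with no numeric limit stated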); conditions: NCI-H716 cells, at 10 µM, stronger effect = higher value
# [6] = HCT116 colon cancer cell growth inhibition, primary screen, CellTiter-Glo luminescence, NPC library (AID 1117342;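 active = compounds that lower survival of HCT116 colon cancer cells in the luminescence readout, no numeric limit stated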); conditions: at 20 µM (top of the series)
# [7] = reduced SW480 viability measured with CellTiter-Glo, NPC library, primary (AID 1117343;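 active = compounds that lower viability of the colon cancer cells in the luminescence readout, with no numeric limit stated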); conditions: CellTiter-Glo luminescence; at 20 µM (top of the series)
# [8] = NPC library primary testing for decreased DLD-1 cell viability via CellTiter-Glo (AID 1117346;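 active = compounds that lower survival of DLD-1 colon cancer cells in the luminescence readout, no cutoff given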); conditions: DLD-1 viability, CellTiter-Glo luminescence; at 20 µM (top of the series)
# [9] = viability loss with induced miR-34 in A549 – imaging, A549 dox-inducible miR-34, nuclei and caspase counts, primary screen (AID 1347080); conditions: A549 miR-34 inducible, Hoechst nuclei count, 48 h
# [10] = galactose survival enhancers in mitochondrial complex I cybrids – cell-based, galactose medium, ATP luminescence, primary screen (AID 1645843;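 active = z-score of at least 1.8 in each of two replicates, scored against plate mean and spread of sample wells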;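 note: positive z means more ATP and so rescue of galactose-driven cybrid death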); conditions: complex I mutant cybrid cells, 72 h, stronger effect = higher value
# [11] = P. berghei load reduction in hepatocytes – cell-based, HepG2, luciferase luminescence, HepG2 viability, primary screen (AID 624349; in the data active = parasite load remaining mostly below about 12%, no sharp cut-off; inactive = mostly above about 10%;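 note: 100% = mean of DMSO negative control wells on the same plate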); conditions: P. berghei liver stage in HepG2, luciferase luminescence, concentration not given here; parasite load remaining: stronger effect = lower value; viability: measured here: HepG2 viability without parasites
# [12] = MELAS cybrid and Rieske KO viability enhancers – cell-based, MELAS cybrids, Rieske KO mouse fibroblasts, CellTiter-Glo, primary screen (AID 1508586;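 active = mean z-score across replicates of 1.96 or higher in either the MELAS or the Rieske mutant cell line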;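 note: z relative to plate mean and SD of compound and empty wells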); conditions: low glucose
# [13] = target: NAD(+) hydrolase SARM1 (Homo sapiens) (UniProt Q6SZW1); test: blocking NAD cleavage by SARM1 SAM-TIR – cell lysate, NAD-Glo luminescence (AID 1508614;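 active = compound whose remaining NAD level is above about 45 nM, limit read from the data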;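 note: higher remaining NAD means stronger inhibition of SARM1 NADase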); conditions: SAM-TIR HEK293T lysate NADase, at 1 µM, stronger effect = higher value
# NAD(+) hydrolase SARM1 (Homo sapiens), sequence (Q6SZW1 whole entry, looked up): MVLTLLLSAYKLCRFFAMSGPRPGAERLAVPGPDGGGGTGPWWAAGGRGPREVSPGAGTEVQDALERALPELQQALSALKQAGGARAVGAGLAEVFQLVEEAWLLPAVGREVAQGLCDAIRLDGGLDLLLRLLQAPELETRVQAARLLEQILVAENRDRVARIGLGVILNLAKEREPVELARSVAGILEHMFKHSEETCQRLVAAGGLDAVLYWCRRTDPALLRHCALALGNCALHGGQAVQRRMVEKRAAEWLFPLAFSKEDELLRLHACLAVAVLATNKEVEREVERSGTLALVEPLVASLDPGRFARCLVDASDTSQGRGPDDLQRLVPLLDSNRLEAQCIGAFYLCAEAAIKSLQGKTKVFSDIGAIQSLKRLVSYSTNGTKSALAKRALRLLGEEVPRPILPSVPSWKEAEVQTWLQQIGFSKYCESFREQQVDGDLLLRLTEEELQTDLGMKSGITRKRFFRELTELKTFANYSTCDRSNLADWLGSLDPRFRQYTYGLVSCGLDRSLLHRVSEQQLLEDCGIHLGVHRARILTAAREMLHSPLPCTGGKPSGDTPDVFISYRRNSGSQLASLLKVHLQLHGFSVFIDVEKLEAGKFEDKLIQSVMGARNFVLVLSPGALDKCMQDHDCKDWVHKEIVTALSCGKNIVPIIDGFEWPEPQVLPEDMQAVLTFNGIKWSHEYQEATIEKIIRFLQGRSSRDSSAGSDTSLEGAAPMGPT
# [14] = compounds altering circadian rhythm period length – cell-based, LOPAC library, luminescence reporter (AID 2774; call rule not given here;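 note: values are relative to mean of DMSO wells on each plate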); conditions: circadian reporter cells, at 7 µM, actives lie on both sides
# [15] = test system: Hepatitis C virus NS3 helicase; test: blockers of NS3h binding to ssDNA – biochemical, fluorescence polarization, LOPAC1280 library, primary screen (AID 687035; in the data active = inhibition above about 37%); conditions: Purified HCV NS3 helicase, Cy5-dT15 ssDNA binding fluorescence polarization; stronger effect = higher value; concentration not given here
# [16] = compounds altering Cy5-DNA-NS3h complex signal – biochemical, LOPAC1280, artefact control for HCV NS3 helicase inhibitor project (AID 687037; call rule not given here); conditions: Cy5-DNA-NS3h complex fluorescence interference counterscreen
# [17] = test system: Aerobactin synthetase IucA (Klebsiella pneumoniae, hypervirulent); test: biochemical IucA inhibition screen of LOPAC library by absorbance (AID 1346212; call rule not given here;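 note: 100% = no compound wells and 0% = no enzyme wells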); conditions: IucA enzyme assay, absorbance (OD) readout; stronger effect = lower value;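 tested at 8 µM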
# [18] = compounds altering viability of human ES cells (AID 493140; call rule not given here;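 note: cells exposed to compounds for four days before counting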); conditions: human embryonic stem cell survival screen; stronger effect = higher value
# [19] = EMT-state selective cytotoxicity in co-culture – imaging, PC-3E GFP, TEM4-18 mCherry, primary screen (AID 1345086;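 active = compounds killing one labelled cell type while sparing the other, by normalised counts and ratio limits, not self-fluorescent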;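 for all read-outs here: cells exposed to compound for 72 h before imaging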;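 for red/green cell ratio (normalised): normalised mesenchymal count divided by normalised epithelial count so high means epithelial killing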); conditions: PC-3E GFP / TEM4-18 mCherry co-culture, imaging cell counts, at 1 µM; for red/green cell ratio (normalised): actives lie on both sides
# [20] = measured here: relative caspase fold change +Dox/-Dox
# [21] = measured here: total cells with miR-34 induction, stronger effect = lower value
# [22] = measured here: total cells without miR-34 induction
# [23] = MELAS cybrid survival, CellTiter-Glo 48 h, stronger effect = higher value
# [24] = Rieske KO mouse fibroblast survival, CellTiter-Glo 72 h
# [25] = measured here: epithelial PC-3E GFP cell survival
# [26] = measured here: mesenchymal TEM4-18 mCherry cell survival
smiles,measurement,setting,value
FC(F)(F)c1cccc(C2=CCN(CCc3ccc4ccccc4c3)CC2)c1,nuclear beta-catenin stimulation,[1]; at 10 µM,-0.7% (inactive)
same,nuclear beta-catenin stimulation,"[1]; stimulation, at 2 µM",-1.5%
same,insulin secretion stimulation,[2],0.45% (inactive)
same,viability decrease,[3],40.2% (inactive)
same,tube area decrease,[4],-6.6% (inactive)
same,GLP1 secretion stimulation,[5],3.7% (inactive)
same,inhibition of viability,[6],42.1% (inactive)
same,viability decrease (inhibition),[7],53.5% (active)
same,viability decrease (inhibition),[8],17.3% (inactive)
same,fold change,"[9]; stronger effect = lower value, cell number ratio, induced over uninduced",0.954 (inactive)
same,fold change,[9]; [20],1.47
same,cell count,[9]; [21],8420
same,cell count,[9]; [22],8830
same,z-score,[10],-0.615 (inactive)
CCCC[N+]1(C)[C@@H]2CC(OC(=O)[C@H](CO)c3ccccc3)C[C@H]1[C@@H]1O[C@@H]12 (some centres undefined),parasite load remaining,[11],35.4% (inactive)
same,viability,[11],61.5%
same,nuclear beta-catenin stimulation,[1]; at 10 µM,1.5% (inactive)
same,nuclear beta-catenin stimulation,"[1]; stimulation, at 2 µM",-0.2%
same,insulin secretion stimulation,[2],0.85% (inactive)
same,viability decrease,[3],11.7% (inactive)
same,tube area decrease,[4],-20.3% (inactive)
same,GLP1 secretion stimulation,[5],0.9% (inactive)
same,inhibition of viability,[6],3.4% (inactive)
same,viability decrease (inhibition),[7],-15.4% (inactive)
same,viability decrease (inhibition),[8],-1.4% (inactive)
same,fold change,[9]; stronger effect = lower value,0.89 (inactive)
same,fold change,[9]; [20],0.894
same,cell count,[9]; [21],9520
same,cell count,[9]; [22],10700
same,z-score,[12]; [23],-0.818 (inactive) and -0.303 (inactive)
same,z-score,[12]; [24],-0.588 and -0.226
same,z-score,[10],0.285 (inactive)
O=C(NC(=O)c1c(F)cccc1F)Nc1cc(Cl)c(OC(F)(F)C(F)C(F)(F)F)cc1Cl (centres undefined),nuclear beta-catenin stimulation,[1]; at 10 µM,2.8% (inactive)
same,nuclear beta-catenin stimulation,"[1]; stimulation, at 2 µM",1.2%
same,insulin secretion stimulation,[2],3.3% (inactive)
same,viability decrease,[3],3.9% (inactive)
same,tube area decrease,[4],19.4% (inactive)
same,GLP1 secretion stimulation,[5],2.3% (inactive)
same,inhibition of viability,[6],35% (inactive)
same,viability decrease (inhibition),[7],19.8% (inactive)
same,viability decrease (inhibition),[8],16.2% (inactive)
same,fold change,[9]; stronger effect = lower value,1.06 (inactive)
same,fold change,[9]; [20],0.7
same,cell count,[9]; [21],7240
same,cell count,[9]; [22],6820
same,remaining NAD,[13],10 nM (inactive)
CC[N+](CC)(CC)CC,period change,[14],0.115 h (inactive)
same,inhibition,[15],14% (inactive)
same,fluorescence ratio (interference),[16],1 (inactive)
same,nuclear beta-catenin stimulation,[1]; at 10 µM,3.6% (inactive)
same,nuclear beta-catenin stimulation,"[1]; stimulation, at 2 µM",0.6%
same,insulin secretion stimulation,[2],0.7% (inactive)
same,viability decrease,[3],-2% (inactive)
same,tube area decrease,[4],1.4% (inactive)
same,GLP1 secretion stimulation,[5],-1.5% (inactive)
same,inhibition of viability,[6],-13.1% (inactive)
same,viability decrease (inhibition),[7],95.5% (active)
same,viability decrease (inhibition),[8],1.35% (inactive)
same,remaining activity,[17],93.6% (inactive)
same,fold change,[9]; stronger effect = lower value,0.929 (inactive)
same,fold change,[9]; [20],1.25
same,cell count,[9]; [21],9810
same,cell count,[9]; [22],10600
same,z-score,[10],0.685 (inactive)
CN1[C@@H]2CC[C@H]1CC(OC(=O)c1cc(Cl)cc(Cl)c1)C2 (some centres undefined),nuclear beta-catenin stimulation,[1]; at 10 µM,5.5% (inactive)
same,nuclear beta-catenin stimulation,"[1]; stimulation, at 2 µM",3.7%
same,insulin secretion stimulation,[2],14.4% (inactive)
same,viability decrease,[3],59.7% (active)
same,tube area decrease,[4],2.2% (inactive)
same,GLP1 secretion stimulation,[5],13.6% (inactive)
same,inhibition of viability,[6],87.1% (active)
same,viability decrease (inhibition),[7],63.5% (active)
same,viability decrease (inhibition),[8],85.1% (active)
same,remaining activity,[17],96.1% (inactive)
CC(C)NCC(O)c1ccc(N)c(C#N)c1 (centres undefined),parasite load remaining,[11],53.9% (inactive)
same,viability,[11],161%
same,nuclear beta-catenin stimulation,[1]; at 10 µM,-0.6% (inactive)
same,nuclear beta-catenin stimulation,"[1]; stimulation, at 2 µM",-0.3%
same,insulin secretion stimulation,[2],2.6% (inactive)
same,viability decrease,[3],25.9% (inactive)
same,tube area decrease,[4],-6.6% (inactive)
same,GLP1 secretion stimulation,[5],8.5% (inactive)
same,inhibition of viability,[6],12.2% (inactive)
same,viability decrease (inhibition),[7],40% (inactive)
same,viability decrease (inhibition),[8],9.6% (inactive)
same,fold change,[9]; stronger effect = lower value,0.911 (inactive) and 0.954 (inactive) and 0.854 (inactive)
same,fold change,[9]; [20],1.24 and 1.48 and 1.65
same,cell count,[9]; [21],6050 and 9400 and 9430
same,cell count,[9]; [22],6640 and 9850 and 11000
same,z-score,[12]; [23],0.636 (inactive)
same,z-score,[12]; [24],1.18
same,z-score,[10],0.17 (inactive) and 0.505 (inactive)
CC(C)c1c(CN(C)C(C)Cc2ccccc2)n(C)n(-c2ccccc2)c1=O (centres undefined),survival,[18],1.08 (inactive)
same,parasite load remaining,[11],76.8% (inactive)
same,viability,[11],87.3%
same,nuclear beta-catenin stimulation,[1]; at 10 µM,1.5% (inactive)
same,nuclear beta-catenin stimulation,"[1]; stimulation, at 2 µM",5.4%
same,insulin secretion stimulation,[2],0% (inactive)
same,viability decrease,[3],-83% (inactive)
same,tube area decrease,[4],9.4% (inactive)
same,GLP1 secretion stimulation,[5],3.9% (inactive)
same,inhibition of viability,[6],50.3% (active)
same,viability decrease (inhibition),[7],103% (active)
same,viability decrease (inhibition),[8],73.2% (active)
same,red/green cell ratio (normalised),[19],1.06 (inactive)
same,normalised cell number,[19]; [25],0.93
same,normalised cell number,[19]; [26],0.98
same,fold change,[9]; stronger effect = lower value,0.889 (inactive)
same,fold change,[9]; [20],1.06
same,cell count,[9]; [21],8350
same,cell count,[9]; [22],9380
same,z-score,[12]; [23],-1.05 (inactive)
same,z-score,[12]; [24],0.158
same,remaining NAD,[13],10 nM (inactive)
O=C1NCN(c2ccccc2)C12CCN(CC1COc3ccccc3O1)CC2 (centres undefined),period change,[14],0.005 h (inactive)
same,parasite load remaining,[11],34.8% (inactive)
same,viability,[11],103%
same,inhibition,[15],-6% (inactive)
same,fluorescence ratio (interference),[16],0.9 (inactive)
same,nuclear beta-catenin stimulation,[1]; at 10 µM,-0.5% (inactive)
same,nuclear beta-catenin stimulation,"[1]; stimulation, at 2 µM",0.8%
same,insulin secretion stimulation,[2],1.2% (inactive)
same,viability decrease,[3],-65.9% (inactive)
same,tube area decrease,[4],5.4% (inactive)
same,GLP1 secretion stimulation,[5],0.9% (inactive)
same,inhibition of viability,[6],17.3% (inactive)
same,viability decrease (inhibition),[7],28.7% (inactive)
same,viability decrease (inhibition),[8],3.2% (inactive)
same,remaining activity,[17],93.6% (inactive)
same,fold change,[9]; stronger effect = lower value,1.02 (inactive) and 0.89 (inactive) and 0.887 (inactive)
same,fold change,[9]; [20],1.92 and 0.981 and 1.04
same,cell count,[9]; [21],9490 and 8620 and 9600
same,cell count,[9]; [22],9350 and 9690 and 10800
same,z-score,[12]; [23],0.415 (inactive)
same,z-score,[12]; [24],1.51
same,z-score,[10],0.48 (inactive) and 0.105 (inactive) and 0.78 (inactive)
C[N+]1(C)[C@@H]2CC[C@H]1CC(OC(=O)C(CO)c1ccccc1)C2 (some centres undefined),nuclear beta-catenin stimulation,[1]; at 10 µM,0.5% (inactive)
same,nuclear beta-catenin stimulation,"[1]; stimulation, at 2 µM",-0.7%
same,insulin secretion stimulation,[2],3.3% (inactive)
same,viability decrease,[3],-5.8% (inactive)
same,tube area decrease,[4],-7.8% (inactive)
same,GLP1 secretion stimulation,[5],2.8% (inactive)
same,inhibition of viability,[6],12.1% (inactive)
same,viability decrease (inhibition),[7],-13.2% (inactive)
same,viability decrease (inhibition),[8],13.1% (inactive)
same,remaining activity,[17],93.2% (inactive)
same,remaining NAD,[13],10 nM (inactive)
O=c1n(Cl)c(=O)n(Cl)c(=O)n1Cl,nuclear beta-catenin stimulation,[1]; at 10 µM,-0.9% (inactive)
same,nuclear beta-catenin stimulation,"[1]; stimulation, at 2 µM",-0.3%
same,insulin secretion stimulation,[2],1.5% (inactive)
same,viability decrease,[3],-15.4% (inactive)
same,tube area decrease,[4],16.7% (inactive)
same,GLP1 secretion stimulation,[5],0.8% (inactive)
same,inhibition of viability,[6],13.9% (inactive)
same,viability decrease (inhibition),[7],11.6% (inactive)
same,viability decrease (inhibition),[8],-0.1% (inactive)
same,red/green cell ratio (normalised),[19],0.94 (inactive)
same,normalised cell number,[19]; [25],1.07
same,normalised cell number,[19]; [26],1
same,fold change,[9]; stronger effect = lower value,0.97 (inactive)
same,fold change,[9]; [20],1.18
same,cell count,[9]; [21],8670
same,cell count,[9]; [22],8940
same,remaining NAD,[13],10 nM (inactive)
